Unmarked numbers belong to inactive results.
System: gramicidin D channels in DC22:1PC lipid vesicles (bilayer-modifying potency)
Experiment: initial Tl+ fluorescence quench rate relative to no-drug control (NormRate, gramicidin monomer-dimer shift) (ratio (fold of control)); higher = stronger bilayer-modifying effect (equilibrium shifted toward conducting dimers), active = 1.5 or more
Conditions: 10 µM; lipid concentration 50 µM; temperature: 25 °C
Experimental: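 Stopped-flow fluorescence quench assay: ANTS-loaded DC22:1PC large unilamellar vesicles doped with gramicidin D (1:2000), 50 µM lipid, equilibrated 10 min with 10 µM drug (0.1% DMSO), mixed with Tl+ quench buffer at 25°C. Initial quench rate (Tl+ influx) was fitted with a modified stretched exponential and normalised to the no-drug control rate (NormRate); duplicates from two independent LUV preparations (triplicates for 7 drugs).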

Row | Compound | initial Tl+ fluorescence quench rate
1 | CNc1cc(C)nc([C@@H]2CN(C(=O)c3n[nH]c4ccccc34)CCO2)c1 | 1.11
2 | O=C([C@@H](c1ccc(Cl)cc1)c1cccnc1)N1CCN(c2ccc(C(F)(F)F)cc2)CC1 | 10.5 (active)
3 | C[C@@H](C(=O)N1CCCC1)N1CCN(S(=O)(=O)c2ccc(C(C)(C)C)cc2)CC1 | 1.15
4 | O=S(=O)(c1ccc(Cl)cc1)N1CCN(C(=S)NCc2ccco2)CC1 | 1.54 (active)
5 | O=C(C1CCN(c2nnc(-n3cccc3)s2)CC1)N1CCC(Cc2ccccc2)CC1 | 1.24
6 | COc1ccc(-c2onc(C(F)(F)F)c2-c2ccc(Cl)cc2)c(O)c1 | 1.38
7 | COc1ccc(Cn2cnc3c(-c4ccco4)nc(Cl)nc32)cc1 | 1.59 (active)
8 | CC1=Nc2ccc(Cl)cc2[C@](O)(c2ccc(C)cc2)N1CCN1CCCCC1 | 1.66 (active)
9 | Cc1ccc2nc(C)c(-c3ccn(Cc4ccccc4)n3)n2c1 | 1.28
10 | C[C@@H](Oc1cccc(Cl)c1)C(=O)Nc1ccc2oc(-c3ccncc3)nc2c1 | 1.72 (active)
11 | O=C(NCCN1CCCC1)c1cc(NCCN2CCOCC2)nc2ccc(Cl)cc12 | 1.15
12 | COc1cc(Br)cc2cc(C(=O)Nc3cccc(C(F)(F)F)c3)c(=O)oc12 | 1.05
13 | CC[C@H](C)NC(=O)c1ccc(NC(=O)C2(c3ccccc3)CCCC2)cc1 | 1.75 (active)
14 | COc1ccc(CCN2CCC(NCc3cccc(N(C)C)c3)CC2)cc1 | 1.07
15 | NS(=O)(=O)c1cncc(-c2ccc3nccc(-c4cn[nH]c4)c3n2)c1 | 1.18
16 | NCC[C@H](O)C(=O)N[C@@H]1C[C@H](N)[C@@H](O[C@H]2O[C@H](CN)[C@@H](O)[C@H](O)[C@H]2O)[C@H](O)[C@@H]1O[C@H]1O[C@H](CO)[C@@H](O)[C@H](N)[C@H]1O | 1.02
17 | C[C@H]1COc2c(N3CCN(C)CC3)c(F)cc3c(=O)c(C(=O)O)cn1c23 | 1.04
18 | CCc1ccc(S(=O)(=O)Nc2cc(CN3CCN(CCC(C)C)CC3)ccc2C)cc1 | 1.29
19 | CC(C)(C(=O)Nc1ccc(F)cc1)n1cc(-c2ccccc2F)cn1 | 1.42

Row | Compound | initial Tl+ fluorescence quench rate
20 | NCCN(C(=O)c1ccc(Cl)cc1Cl)c1ccc(OCc2ccc(Cl)cc2)cc1 | 5.93 (active)
21 | Cc1ccc2cc([C@@H]3NC(=O)c4ccccc4N3)c(Cl)nc2c1 | 1.08
22 | CCCn1c(NC(=O)c2ccc3ccccc3n2)nc2ccccc21 | 1.4
23 | Cc1cccnc1NC(=O)c1cccc(OCc2c(C)noc2C)c1 | 1.07
24 | CN(C(=O)c1cc2c(-c3cncnc3)cccc2[nH]1)c1ccccc1 | 1.12
25 | C[C@H](C(N)=O)N1CCCC[C@H]1c1ccc(OCc2cccc(F)c2)cc1 | 1.21
26 | Cc1ncc(-c2ccnc(Nc3ccc(S(C)(=O)=O)cc3)n2)n1C(C)C | 1.03
27 | O=C(Nc1ccccc1)c1ccc(-c2cc3ccncc3cc2OC2CCNCC2)s1 | 1.8 (active)
28 | O=C(NCc1ccoc1)N1CCN(Cc2ccc3c(c2)OCO3)CC1 | 1.11
29 | CN1CCN(c2nccc3[nH]c(-c4cccc(F)c4)cc23)CC1 | 1.1
30 | Cc1nc(-c2ccccn2)nc(N(C)CCc2ccccc2)c1Cl | 2.23 (active)
31 | CC(C)(C)CN1C(=O)C(c2ccccc2)(c2ccccc2)N=C1N | 2.96 (active)
32 | O=C(CCC1CCCCC1)Nc1cccc(-c2nnc(-c3ccco3)o2)c1 | 1.57 (active)
33 | CC[C@H](NC(=O)c1ccccc1NC(=O)c1ccc(C)cc1)C(=O)OC | 1.32
34 | O=C(Nc1nnc(-c2ccc(Cl)cc2)o1)c1cccc(C(F)(F)F)c1 | 1.07
35 | O=C(Nc1ccc(C(F)(F)F)c(C(F)(F)F)c1)c1cc(Cl)ccc1O | 2.9 (active)
36 | NCCC[C@](N)(C(=O)O)C(F)F | 1.07
37 | COc1ccc(Cl)cc1NC(=O)CN(C)C(=O)c1cnn(-c2ccccc2)n1 | 3.28 (active)
